HP1b chromo inh – inhibitors of HP1-beta chromodomain binding to methylated histone tails | P83916 | AlphaScreen HP1-beta / biotin-H3K9me3 peptide binding | Potency, µM (series often up to 114 µM), usual class: inhibitors | 0.56% of 390,000 active; further: nearly all actives have a fitted effect of over 70% in size
Target sequence (P83916 whole entry, looked up): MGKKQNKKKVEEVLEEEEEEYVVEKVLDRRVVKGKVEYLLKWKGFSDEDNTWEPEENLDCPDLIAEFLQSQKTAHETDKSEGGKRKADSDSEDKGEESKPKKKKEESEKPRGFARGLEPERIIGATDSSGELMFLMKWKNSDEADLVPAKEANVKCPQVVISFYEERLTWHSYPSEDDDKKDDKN
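AlphaScreen: HP1-beta (50 nM) preformed 30 min with biotin-H3(1-18)K9me3 peptide (50 nM) in PBS pH 7.4, 0.01% Tween-20. Compound added for 30 min at RT, then streptavidin donor/nickel chelate acceptor beads (10 ug/mL) for 30 min.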
L3MBTL1 inh – L3MBTL1 (human) inhibition. Q9Y468. AlphaScreen L3MBTL1–H3K9me1 peptide binding. Potency, µM (doses to about 57.1 µM), hits mostly inhibitors. 0.66% of 230,000 active; further: nearly all actives have a fitted effect of over 60% in size
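Displacement of a biotinylated histone H3(1-15) peptide monomethylated at Lys9 (75 nM) from L3MBTL1 (50 nM) was measured by AlphaScreen after a 30 min room-temperature compound incubation; cefsulodin titration served as intraplate control.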
G9a inh – G9a (human) methyltransferase inhibition. Q96KQ7. G9a H3K9 monomethylation, AlphaScreen, 2 h. Potency, µM (titrated, usually from 102 µM), most hits filed as inhibitors. 8.8% of 350,000 active; further: nearly all actives have a fitted effect of over 75% in size
Target sequence (Q96KQ7 913-1193 limits assumed): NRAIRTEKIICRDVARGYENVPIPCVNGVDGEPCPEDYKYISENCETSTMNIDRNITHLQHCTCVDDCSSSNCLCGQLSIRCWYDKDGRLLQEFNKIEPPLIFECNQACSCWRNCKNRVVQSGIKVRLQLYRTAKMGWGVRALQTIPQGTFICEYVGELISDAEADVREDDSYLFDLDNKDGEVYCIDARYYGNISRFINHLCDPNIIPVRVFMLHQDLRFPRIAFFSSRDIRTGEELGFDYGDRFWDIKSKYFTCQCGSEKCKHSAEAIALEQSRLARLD
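AlphaScreen detection with an anti-monomethyl H3K9 antibody quantified product after a 2 h room-temperature reaction containing 500 nM biotinylated H3K9 peptide, 20 µM SAM and 20 nM enzyme, which had been preincubated 15 min with compound.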
PI5P4Ka inh – PI5P4K alpha (human) kinase inhibition | PI5P4Kalpha enzyme, ADP-Glo luminescence, 60 min; active compounds read low | 1.2% of 330,000 active | max response, % | P48426; active means max response of -50% or lower; inconclusive means between -30% and -50%; inactive means -30% or higher; further: value at the top dose of about 77 µM
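Luminescence from ADP-Glo served as readout of PI5P4Kalpha activity in a qHTS format. Reaction: enzyme, substrate, compound, ATP at 5 microM final, 60 min at RT.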
JMJD2A Tudor inh – blocks the human JMJD2A Tudor domain; O75164; AlphaScreen JMJD2A-Tudor / H3K4me3 peptide binding; Potency, µM (highest dose often 114 µM), actives largely listed as inhibitors; 4.4% of 390,000 active; AID 504339; further: nearly all actives have a fitted effect of over 50% in size
BAZ2B block – BAZ2B (human) inhibition. Q9UIF8. AlphaScreen BAZ2B-H3K14Ac peptide displacement. Potency, µM (highest dose often 114 µM), actives largely listed as inhibitors. 4.4% of 360,000 active; further: nearly all actives have a fitted effect of over 60% in size
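Protein-peptide AlphaScreen: BAZ2B 50 nM, b-H3K14Ac 50 nM, 1x PBS pH 7.4 + 0.01% Tween-20. Preincubation 30 min RT; cpd 30 min RT (top 110 uM); beads 20 min RT, light-protected.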
Of the large screens only hits and unclear results are named; the others gave an inactive call. Shown are actives, neighbours in structure and some others; about 11% of the full set was active somewhere. Unless noted, the call rests on the fitted dose curve; in most records, active means well fitted inhibition curve with a large enough effect; inconclusive means small, poorly fitted or top-dose-only effect; inactive means no such curve, though single readings can be large or run the other way.

N#Cc1cccc(-c2nc(NCc3cccnc3)c3ccccc3n2)c1	none (no result: HP1b chromo inh, L3MBTL1 inh, PI5P4Ka inh, JMJD2A Tudor inh, BAZ2B block)
Oc1ccccc1C=NNC(=S)NC1CC2C=CC1C2 (stereo not given)	none (no result: HP1b chromo inh, L3MBTL1 inh, G9a inh, JMJD2A Tudor inh, BAZ2B block)
COc1cc(C)ccc1OCCSc1nc2ccc(NC(=O)c3ccccc3F)cc2s1	none (no result: L3MBTL1 inh, PI5P4Ka inh)
O=S(=O)(Nc1ccc(N2CCCCC2)cc1)c1ccccc1	HP1b chromo inh inconclusive, G9a inh inconclusive, JMJD2A Tudor inh inconclusive, BAZ2B block 50µM
Cc1nc2cccnc2n1-c1cccc(C(=O)NCCN(C)C)c1	none (no result: L3MBTL1 inh, PI5P4Ka inh)
C#CCN1C(=O)C(O)(CC(=O)/C=C/c2ccco2)c2ccccc21 (stereo not given)	G9a inh 50µM, BAZ2B block inconclusive
COc1ccc(S(=O)(=O)c2c(Nc3ccc(C)cc3C)sc(C(=O)c3ccc(F)cc3)c2N)cc1	G9a inh inconclusive (no result: L3MBTL1 inh, PI5P4Ka inh)
COc1cccc(CNC(=O)C(NS(=O)(=O)c2ccc3c(c2)oc(=O)n3C)C(C)C)c1 (stereo not given)	none (no result: L3MBTL1 inh, PI5P4Ka inh)
Cc1ccc(S(=O)(=O)Oc2ccc(/C=C3\C(=N)N4N=C(S(C)(=O)=O)SC4=NC3=O)cc2)cc1	G9a inh 13µM, PI5P4Ka inh -57, JMJD2A Tudor inh 35µM, BAZ2B block 50µM (no result: L3MBTL1 inh)
Nc1nc(NC(=O)c2ccc(Cl)cc2)nn1-c1ccccc1	BAZ2B block inconclusive
Cc1ccc(C(=O)c2c(NC(=O)c3cccnc3)sc3c2CCCC3)cc1	G9a inh inconclusive, JMJD2A Tudor inh 56.2µM, BAZ2B block inconclusive
CCOc1ccc(C2=C(C(C)=O)Sc3nnc(C)n3N2C(C)=O)cc1	G9a inh inconclusive (no result: L3MBTL1 inh, PI5P4Ka inh)
COc1ccc(N2CCN(C(=O)c3cccc(Br)c3)CC2)c([N+](=O)[O-])c1	HP1b chromo inh inconclusive, G9a inh inconclusive, JMJD2A Tudor inh 22.4µM, BAZ2B block 39.8µM
O=C(NC1CCCCC1)N(CCN1CCCC1)Cc1cc2cc3c(cc2[nH]c1=O)OCCO3	G9a inh 39.8µM
C/C=C(\C)C(=O)OC1CC(C)(C)C[C@H]2C3=CC[C@@H]4[C@@]5(C)CCC(O[C@@H]6O[C@@H](C(=O)O)[C@@H](O)C(O[C@@H]7OC[C@H](O)[C@@H](O)[C@@H]7O[C@@H]7OC(CO)C(O)[C@@H](O)[C@@H]7O)C6O[C@@H]6OC(CO)C(O)C(O)C6O)[C@@](C)(CO)[C@@H]5CC[C@]4(C)[C@]3(C)CC(O)[C@@]12CO (stereo not given in full)	PI5P4Ka inh inconclusive, JMJD2A Tudor inh 79µM (no result: G9a inh, BAZ2B block)
O=C(O)Cn1nc(N2CCN(c3ccccc3)CC2)ccc1=O	none (no result: L3MBTL1 inh, PI5P4Ka inh, BAZ2B block)
COc1cc(C)cc2oc(=O)c(CC(=O)NCCc3ccc(Cl)cc3)c(C)c12	none (no result: L3MBTL1 inh, PI5P4Ka inh)
CCCCn1c(CN2CCN(c3cccc(Cl)c3)CC2)nc2c1c(=O)n(C)c(=O)n2C	BAZ2B block inconclusive
Cn1c(-c2ccccc2)cnc1NCc1ccc(F)cc1	HP1b chromo inh inconclusive, JMJD2A Tudor inh 35.5µM, BAZ2B block inconclusive (no result: G9a inh)
COCCCN=C1NN=C(c2cc(C)n(Cc3ccccc3Cl)c2C)CS1	HP1b chromo inh inconclusive, G9a inh 28µM, JMJD2A Tudor inh inconclusive, BAZ2B block 40µM
CCOC(=O)C1(Cc2cccc(F)c2)CCN(Cc2nc(CC)[nH]c2C)CC1	G9a inh 40µM, JMJD2A Tudor inh 50µM, BAZ2B block inconclusive
Cc1cccc(OCCNC(=O)c2ncn[nH]2)c1	none (no result: PI5P4Ka inh)
CC(C)Cn1c(-c2ccc(Br)cc2)c[nH]c1=S	HP1b chromo inh inconclusive, G9a inh 0.891µM, JMJD2A Tudor inh 50.1µM, BAZ2B block inconclusive (no result: L3MBTL1 inh)
CCOc1cc(C2CC(=O)NC3=C2C(=O)C(C(=O)OC)C(C)C3)cc(Cl)c1O (stereo not given)	G9a inh 50µM, BAZ2B block inconclusive
COc1ccc(-c2nc(-c3ccccc3)nc(N3CCN(C)CC3)c2C#N)cc1	JMJD2A Tudor inh inconclusive, BAZ2B block inconclusive
COc1ccc(C)cc1-n1nc2ccccc2n1	none
CN(C)c1ccc(C(=O)/C=C/c2ccccc2)cc1	none
N#CCC(=O)Nc1ccc(C(=O)OCC(=O)Nc2ccc3ccccc3c2)cc1	PI5P4Ka inh -51

High-throughput results from PubChem BioAssay.
